{"source": "the supplement of paper PMC6411743", "note": "± gives the standard deviation of the averaged measurements. Of roughly 6,200 targets only a part is listed; those with the largest changes were picked by preference.", "data": [{"compound": "Nc1ncnc2c1ncn2[C@@H]1O[C@H](COP(=O)(O)OP(=O)(O)NP(=O)(O)O)[C@@H](O)[C@H]1O [adenylyl imidodiphosphate]", "experiment": "NP40-soluble protein abundance relative to vehicle (solubility fold change) (ratio); higher = more soluble protein in presence of AMP-PNP", "conditions": "concentration: 8mM", "outline": "(§1)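 In three independent experiments, Jurkat crude lysate made by Dounce homogenisation was treated for 10 min at room temperature and then 3 min at 37 °C with eight concentrations ranging from 0.1 to 10 mM. It was then solubilised with 0.8% NP40 plus benzonase for 60 min at 4 °C and ultracentrifuged. The supernatant was TMT-labelled for LC-MS/MS, and each value is the fold change against the detergent-processed vehicle for the same replicate, using vsn-normalised intensities.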", "values": [{"target": "C9JKL2|O95772|O95772-2|C9J3F5|C9JJ39|C9JPX5 (UniProt O95772)", "NP40-soluble protein abundance": "0.989 ± 0.019"}, {"target": "H7C5A7|O14734 (UniProt O14734)", "NP40-soluble protein abundance": "0.97 ± 0.015"}, {"target": "J3KNF8|O43169 (UniProt O43169)", "NP40-soluble protein abundance": "1.03 ± 0.08"}, {"target": "SART1 (UniProt O43290)", "sequence (O43290 whole entry)": "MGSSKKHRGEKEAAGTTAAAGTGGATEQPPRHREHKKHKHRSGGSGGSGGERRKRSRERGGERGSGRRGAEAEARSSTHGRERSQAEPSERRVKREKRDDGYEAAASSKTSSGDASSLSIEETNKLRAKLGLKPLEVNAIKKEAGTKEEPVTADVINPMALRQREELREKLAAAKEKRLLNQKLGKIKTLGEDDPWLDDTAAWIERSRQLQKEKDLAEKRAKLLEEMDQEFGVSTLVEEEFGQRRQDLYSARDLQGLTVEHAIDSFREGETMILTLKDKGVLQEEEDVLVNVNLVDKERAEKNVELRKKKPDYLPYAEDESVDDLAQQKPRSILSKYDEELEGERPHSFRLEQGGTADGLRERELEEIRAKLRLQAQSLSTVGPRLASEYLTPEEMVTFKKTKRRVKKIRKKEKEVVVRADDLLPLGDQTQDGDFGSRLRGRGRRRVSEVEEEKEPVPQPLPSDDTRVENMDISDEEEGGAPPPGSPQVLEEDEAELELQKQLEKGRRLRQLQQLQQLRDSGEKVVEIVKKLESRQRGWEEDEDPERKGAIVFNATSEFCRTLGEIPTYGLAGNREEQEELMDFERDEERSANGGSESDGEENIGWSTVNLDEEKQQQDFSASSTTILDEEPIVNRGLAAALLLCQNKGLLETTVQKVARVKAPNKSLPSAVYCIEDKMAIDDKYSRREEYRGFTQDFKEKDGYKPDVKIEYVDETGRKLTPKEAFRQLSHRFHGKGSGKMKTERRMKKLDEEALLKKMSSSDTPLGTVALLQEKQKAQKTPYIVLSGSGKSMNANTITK", "NP40-soluble protein abundance": "1.26 ± 0.067"}, {"target": "H0YIV9|O43716 (UniProt O43716+H0YIV9)", "NP40-soluble protein abundance": "0.977 ± 0.015"}, {"target": "J3KNN5|Q9UJV9 (UniProt Q9UJV9)", "NP40-soluble protein abundance": "1.15 ± 0.053"}, {"target": "CHMP2A (UniProt O43633)", "NP40-soluble protein abundance": "0.971 ± 0.031"}, {"target": "C9JIF9|P13798 (UniProt P13798)", "NP40-soluble protein abundance": "0.909 ± 0.022"}, {"target": "ZC3H11A (UniProt O75152)", "NP40-soluble protein abundance": "0.933 ± 0.098"}, {"target": "F8VXC8|Q8TAQ2|Q8TAQ2-2|Q8TAQ2-3 (UniProt Q8TAQ2)", "NP40-soluble protein abundance": "1.04 ± 0.064"}, {"target": "I3L4X7|Q13227|Q13227-2 (UniProt Q13227)", "NP40-soluble protein abundance": "1.05 ± 0.019"}, {"target": "E9PBG7|E9PF82|Q13557|Q13557-10|Q13557-11|Q13557-12|Q13557-3|Q13557-4|Q13557-5|Q13557-6|Q13557-8|Q13557-9 (UniProt Q13557)", "NP40-soluble protein abundance": "0.878 ± 0.022"}, {"target": "A0A0A0MTB8|Q8NI36 (UniProt Q8NI36)", "NP40-soluble protein abundance": "1.73 ± 0.16"}, {"target": "F8VU39|J3KPG5|Q9UIF9|Q9UIF9-2|Q9UIF9-3 (UniProt Q9UIF9)", "sequence (Q9UIF9 whole entry, one chain of several)": "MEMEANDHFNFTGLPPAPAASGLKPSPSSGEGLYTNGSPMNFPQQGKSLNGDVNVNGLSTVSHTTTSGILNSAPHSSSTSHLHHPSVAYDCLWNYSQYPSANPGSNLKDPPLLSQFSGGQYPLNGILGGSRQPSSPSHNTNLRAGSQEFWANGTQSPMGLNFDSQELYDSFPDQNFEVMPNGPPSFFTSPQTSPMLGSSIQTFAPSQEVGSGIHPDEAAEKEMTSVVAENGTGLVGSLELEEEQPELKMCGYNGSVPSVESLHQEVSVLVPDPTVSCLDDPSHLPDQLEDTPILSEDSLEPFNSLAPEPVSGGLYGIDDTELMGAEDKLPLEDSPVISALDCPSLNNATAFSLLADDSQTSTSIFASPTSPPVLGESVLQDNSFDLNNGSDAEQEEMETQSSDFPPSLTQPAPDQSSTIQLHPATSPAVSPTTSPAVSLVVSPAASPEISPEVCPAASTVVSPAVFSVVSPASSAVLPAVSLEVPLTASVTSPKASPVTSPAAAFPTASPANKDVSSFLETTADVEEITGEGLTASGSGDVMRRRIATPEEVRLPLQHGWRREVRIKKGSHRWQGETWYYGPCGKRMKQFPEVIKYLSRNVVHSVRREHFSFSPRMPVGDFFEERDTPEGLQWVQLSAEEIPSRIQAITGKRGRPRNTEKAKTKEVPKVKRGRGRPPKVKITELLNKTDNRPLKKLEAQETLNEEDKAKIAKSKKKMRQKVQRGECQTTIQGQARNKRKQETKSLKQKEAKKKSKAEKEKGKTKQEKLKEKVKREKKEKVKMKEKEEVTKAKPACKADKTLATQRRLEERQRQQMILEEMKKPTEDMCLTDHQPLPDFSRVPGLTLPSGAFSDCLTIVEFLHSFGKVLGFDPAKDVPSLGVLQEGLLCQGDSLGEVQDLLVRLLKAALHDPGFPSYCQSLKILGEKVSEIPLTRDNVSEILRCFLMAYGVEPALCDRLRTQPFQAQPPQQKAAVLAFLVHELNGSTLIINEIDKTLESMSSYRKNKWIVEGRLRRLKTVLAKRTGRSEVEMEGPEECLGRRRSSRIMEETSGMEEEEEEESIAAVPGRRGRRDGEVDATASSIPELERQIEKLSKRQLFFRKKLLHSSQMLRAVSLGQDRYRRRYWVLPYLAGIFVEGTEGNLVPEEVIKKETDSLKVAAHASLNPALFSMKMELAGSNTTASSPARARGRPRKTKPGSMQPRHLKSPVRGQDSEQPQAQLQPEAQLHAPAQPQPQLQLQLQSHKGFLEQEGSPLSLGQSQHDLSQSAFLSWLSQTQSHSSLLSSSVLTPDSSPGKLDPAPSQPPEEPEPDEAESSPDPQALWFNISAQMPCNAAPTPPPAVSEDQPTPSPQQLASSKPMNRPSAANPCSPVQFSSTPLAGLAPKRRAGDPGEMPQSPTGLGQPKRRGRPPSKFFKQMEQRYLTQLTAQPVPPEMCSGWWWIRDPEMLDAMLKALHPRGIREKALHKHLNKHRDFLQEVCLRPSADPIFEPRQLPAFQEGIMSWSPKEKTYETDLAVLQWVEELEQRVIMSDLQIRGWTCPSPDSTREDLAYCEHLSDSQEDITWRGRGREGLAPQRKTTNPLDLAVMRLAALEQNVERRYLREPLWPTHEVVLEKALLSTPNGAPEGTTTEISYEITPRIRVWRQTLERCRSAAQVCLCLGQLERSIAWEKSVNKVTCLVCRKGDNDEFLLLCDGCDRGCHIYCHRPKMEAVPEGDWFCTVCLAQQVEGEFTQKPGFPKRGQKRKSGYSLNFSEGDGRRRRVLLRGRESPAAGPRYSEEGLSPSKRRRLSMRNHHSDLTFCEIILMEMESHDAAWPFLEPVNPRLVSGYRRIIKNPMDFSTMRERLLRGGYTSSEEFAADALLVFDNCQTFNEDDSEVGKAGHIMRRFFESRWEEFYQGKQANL", "NP40-soluble protein abundance": "1.01 ± 0.014"}, {"target": "A0A0B4J220 (UniProt E9PRG8)", "NP40-soluble protein abundance": "1.4 ± 0.053"}, {"target": "F5H0R1|Q9H6E5 (UniProt Q9H6E5)", "NP40-soluble protein abundance": "0.983 ± 0.024"}, {"target": "E7ESS3|K7EKW3|Q71RG4|Q71RG4-2 (UniProt Q71RG4)", "NP40-soluble protein abundance": "1.01 ± 0.037"}, {"target": "K7EK07|P84243 (UniProt P84243+K7EK07)", "NP40-soluble protein abundance": "1.09 ± 0.15"}, {"target": "A0A0A0MTL5|Q13309|Q13309-2 (UniProt Q13309)", "NP40-soluble protein abundance": "0.923 ± 0.036"}, {"target": "CDIPT (UniProt O14735)", "NP40-soluble protein abundance": "1.03 ± 0.073"}, {"target": "J3KPP4|O95232 (UniProt O95232)", "NP40-soluble protein abundance": "1.3 ± 0.039"}, {"target": "F8W1A0|P36873 (UniProt P36873)", "NP40-soluble protein abundance": "0.986 ± 0.021"}, {"target": "PSMD3 (UniProt O43242)", "NP40-soluble protein abundance": "0.933 ± 0.11"}, {"target": "F5H7W8|Q96C57 (UniProt Q96C57)", "NP40-soluble protein abundance": "1.34 ± 0.062"}, {"target": "CCDC85C (UniProt A6NKD9)", "NP40-soluble protein abundance": "0.9793 ± 0.0043"}, {"target": "F6TLX2|Q9HC38-2 (UniProt Q9HC38)", "NP40-soluble protein abundance": "0.938 ± 0.034"}, {"target": "B4E0Y9|Q8NBY1|Q9P289 (UniProt Q9P289)", "NP40-soluble protein abundance": "1.01 ± 0.045"}, {"target": "I3VM54|Q9Y2K7 (UniProt Q9Y2K7)", "sequence (Q9Y2K7 whole entry, one chain of several)": "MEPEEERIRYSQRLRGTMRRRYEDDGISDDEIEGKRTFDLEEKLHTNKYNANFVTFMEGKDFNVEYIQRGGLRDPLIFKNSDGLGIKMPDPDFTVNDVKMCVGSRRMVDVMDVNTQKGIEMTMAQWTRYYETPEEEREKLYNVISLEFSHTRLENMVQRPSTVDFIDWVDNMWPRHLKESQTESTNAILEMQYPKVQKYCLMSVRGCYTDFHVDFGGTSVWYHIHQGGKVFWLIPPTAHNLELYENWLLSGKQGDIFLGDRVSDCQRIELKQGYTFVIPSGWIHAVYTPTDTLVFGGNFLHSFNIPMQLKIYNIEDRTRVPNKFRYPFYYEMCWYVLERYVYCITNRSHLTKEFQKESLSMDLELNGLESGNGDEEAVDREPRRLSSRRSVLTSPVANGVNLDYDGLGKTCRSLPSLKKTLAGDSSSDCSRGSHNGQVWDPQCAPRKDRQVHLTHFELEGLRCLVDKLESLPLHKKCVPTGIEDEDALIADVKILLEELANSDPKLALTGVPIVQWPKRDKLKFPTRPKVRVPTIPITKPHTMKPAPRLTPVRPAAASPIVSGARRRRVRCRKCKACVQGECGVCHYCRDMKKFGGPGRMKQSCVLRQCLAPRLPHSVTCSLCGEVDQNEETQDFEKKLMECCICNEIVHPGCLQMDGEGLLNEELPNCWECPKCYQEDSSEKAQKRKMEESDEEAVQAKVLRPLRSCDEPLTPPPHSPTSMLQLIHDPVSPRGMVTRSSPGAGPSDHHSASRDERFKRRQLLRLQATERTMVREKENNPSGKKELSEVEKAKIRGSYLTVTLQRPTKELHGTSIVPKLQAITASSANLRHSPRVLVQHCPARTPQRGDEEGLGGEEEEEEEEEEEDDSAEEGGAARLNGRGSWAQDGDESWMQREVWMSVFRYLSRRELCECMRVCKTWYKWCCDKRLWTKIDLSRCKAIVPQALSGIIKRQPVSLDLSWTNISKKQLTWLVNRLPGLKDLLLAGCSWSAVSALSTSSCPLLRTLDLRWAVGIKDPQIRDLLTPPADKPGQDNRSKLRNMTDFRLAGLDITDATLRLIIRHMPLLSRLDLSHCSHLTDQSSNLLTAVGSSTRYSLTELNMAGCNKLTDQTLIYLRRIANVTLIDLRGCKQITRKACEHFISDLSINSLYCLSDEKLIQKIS", "NP40-soluble protein abundance": "1.31 ± 0.11"}, {"target": "E9PLV1|Q9NQV6|Q9NQV6-1|Q9NQV6-2|Q9NQV6-4|Q9NQV6-5|Q9NQV6-6|Q9NQV6-7|E9PRS0 (UniProt Q9NQV6)", "sequence (Q9NQV6 whole entry, one chain of several)": "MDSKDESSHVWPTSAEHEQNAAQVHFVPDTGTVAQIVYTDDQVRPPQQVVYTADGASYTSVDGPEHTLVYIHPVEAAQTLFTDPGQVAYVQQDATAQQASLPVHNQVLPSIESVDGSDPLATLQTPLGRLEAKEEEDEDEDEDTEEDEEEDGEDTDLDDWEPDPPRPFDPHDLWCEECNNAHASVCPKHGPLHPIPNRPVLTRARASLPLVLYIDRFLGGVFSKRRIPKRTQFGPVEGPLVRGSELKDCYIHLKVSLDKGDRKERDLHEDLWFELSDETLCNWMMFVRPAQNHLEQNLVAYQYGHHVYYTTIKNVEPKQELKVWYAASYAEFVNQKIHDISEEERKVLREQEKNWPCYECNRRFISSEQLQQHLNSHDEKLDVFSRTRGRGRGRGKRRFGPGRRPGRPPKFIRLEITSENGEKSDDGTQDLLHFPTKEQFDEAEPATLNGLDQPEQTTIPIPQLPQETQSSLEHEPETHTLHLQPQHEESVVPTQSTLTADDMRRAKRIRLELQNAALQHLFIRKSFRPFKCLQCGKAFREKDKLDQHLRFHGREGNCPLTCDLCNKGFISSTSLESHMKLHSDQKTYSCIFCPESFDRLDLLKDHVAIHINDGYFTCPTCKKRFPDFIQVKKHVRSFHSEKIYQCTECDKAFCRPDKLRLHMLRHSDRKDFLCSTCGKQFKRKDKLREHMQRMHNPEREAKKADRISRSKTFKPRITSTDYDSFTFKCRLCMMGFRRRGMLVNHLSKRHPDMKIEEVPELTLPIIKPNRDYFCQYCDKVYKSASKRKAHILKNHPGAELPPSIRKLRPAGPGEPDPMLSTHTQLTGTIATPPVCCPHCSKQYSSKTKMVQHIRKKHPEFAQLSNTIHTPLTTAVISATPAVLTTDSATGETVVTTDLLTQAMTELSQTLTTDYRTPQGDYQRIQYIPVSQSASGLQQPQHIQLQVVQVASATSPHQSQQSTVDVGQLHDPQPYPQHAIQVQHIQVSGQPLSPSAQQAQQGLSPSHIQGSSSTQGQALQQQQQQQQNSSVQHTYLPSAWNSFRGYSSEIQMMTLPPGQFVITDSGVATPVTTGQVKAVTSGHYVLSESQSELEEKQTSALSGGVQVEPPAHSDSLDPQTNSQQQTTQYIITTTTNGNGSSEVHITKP", "NP40-soluble protein abundance": "1 ± 0.034"}, {"target": "G3V4X1|P62191|P62191-2 (UniProt P62191)", "NP40-soluble protein abundance": "0.882 ± 0.1"}, {"target": "D6RCD0|Q8NBQ5 (UniProt Q8NBQ5)", "NP40-soluble protein abundance": "1.04 ± 0.056"}, {"target": "L0R819 (UniProt Q9NWL6)", "NP40-soluble protein abundance": "0.972 ± 0.055"}, {"target": "H7BYF2|Q5JRG1|Q9BVL2|Q9BVL2-2|Q9BVL2-3 (UniProt Q9BVL2)", "NP40-soluble protein abundance": "1.04 ± 0.026"}]}, {"compound": "Nc1ncnc2c1ncn2[C@@H]1O[C@H](COP(=O)(O)OP(=O)(O)NP(=O)(O)O)[C@@H](O)[C@H]1O [adenylyl imidodiphosphate]", "experiment": "NP40-soluble protein abundance relative to vehicle (solubility fold change) (ratio); higher = more soluble protein in presence of AMP-PNP", "conditions": "concentration: 10mM", "outline": "as §1", "values": [{"target": "C9JKL2|O95772|O95772-2|C9J3F5|C9JJ39|C9JPX5 (UniProt O95772)", "NP40-soluble protein abundance": "1 ± 0.034"}, {"target": "H7C5A7|O14734 (UniProt O14734)", "NP40-soluble protein abundance": "0.961 ± 0.02"}, {"target": "J3KNF8|O43169 (UniProt O43169)", "NP40-soluble protein abundance": "1.05 ± 0.054"}, {"target": "SART1 (UniProt O43290)", "NP40-soluble protein abundance": "1.36 ± 0.081"}, {"target": "H0YIV9|O43716 (UniProt O43716+H0YIV9)", "NP40-soluble protein abundance": "0.962 ± 0.013"}, {"target": "J3KNN5|Q9UJV9 (UniProt Q9UJV9)", "NP40-soluble protein abundance": "1.22 ± 0.065"}, {"target": "CHMP2A (UniProt O43633)", "NP40-soluble protein abundance": "0.915 ± 0.078"}, {"target": "C9JIF9|P13798 (UniProt P13798)", "NP40-soluble protein abundance": "0.871 ± 0.04"}, {"target": "ZC3H11A (UniProt O75152)", "NP40-soluble protein abundance": "1.03 ± 0.098"}, {"target": "F8VXC8|Q8TAQ2|Q8TAQ2-2|Q8TAQ2-3 (UniProt Q8TAQ2)", "NP40-soluble protein abundance": "1.09 ± 0.1"}, {"target": "I3L4X7|Q13227|Q13227-2 (UniProt Q13227)", "NP40-soluble protein abundance": "1.1 ± 0.019"}, {"target": "E9PBG7|E9PF82|Q13557|Q13557-10|Q13557-11|Q13557-12|Q13557-3|Q13557-4|Q13557-5|Q13557-6|Q13557-8|Q13557-9 (UniProt Q13557)", "NP40-soluble protein abundance": "0.88 ± 0.027"}, {"target": "A0A0A0MTB8|Q8NI36 (UniProt Q8NI36)", "NP40-soluble protein abundance": "1.78 ± 0.086"}, {"target": "F8VU39|J3KPG5|Q9UIF9|Q9UIF9-2|Q9UIF9-3 (UniProt Q9UIF9)", "NP40-soluble protein abundance": "1.03 ± 0.037"}, {"target": "A0A0B4J220 (UniProt E9PRG8)", "NP40-soluble protein abundance": "1.39 ± 0.046"}, {"target": "F5H0R1|Q9H6E5 (UniProt Q9H6E5)", "NP40-soluble protein abundance": "0.978 ± 0.025"}, {"target": "E7ESS3|K7EKW3|Q71RG4|Q71RG4-2 (UniProt Q71RG4)", "NP40-soluble protein abundance": "1 ± 0.032"}, {"target": "K7EK07|P84243 (UniProt P84243+K7EK07)", "NP40-soluble protein abundance": "1.16 ± 0.1"}, {"target": "A0A0A0MTL5|Q13309|Q13309-2 (UniProt Q13309)", "NP40-soluble protein abundance": "0.91 ± 0.014"}, {"target": "CDIPT (UniProt O14735)", "NP40-soluble protein abundance": "0.974 ± 0.039"}, {"target": "J3KPP4|O95232 (UniProt O95232)", "NP40-soluble protein abundance": "1.51 ± 0.049"}, {"target": "F8W1A0|P36873 (UniProt P36873)", "NP40-soluble protein abundance": "0.9667 ± 0.0073"}, {"target": "PSMD3 (UniProt O43242)", "NP40-soluble protein abundance": "0.915 ± 0.14"}, {"target": "F5H7W8|Q96C57 (UniProt Q96C57)", "NP40-soluble protein abundance": "1.37 ± 0.12"}, {"target": "CCDC85C (UniProt A6NKD9)", "NP40-soluble protein abundance": "0.9704 ± 0.0054"}, {"target": "F6TLX2|Q9HC38-2 (UniProt Q9HC38)", "NP40-soluble protein abundance": "0.95 ± 0.047"}, {"target": "B4E0Y9|Q8NBY1|Q9P289 (UniProt Q9P289)", "NP40-soluble protein abundance": "1.06 ± 0.039"}, {"target": "I3VM54|Q9Y2K7 (UniProt Q9Y2K7)", "NP40-soluble protein abundance": "1.43 ± 0.17"}, {"target": "E9PLV1|Q9NQV6|Q9NQV6-1|Q9NQV6-2|Q9NQV6-4|Q9NQV6-5|Q9NQV6-6|Q9NQV6-7|E9PRS0 (UniProt Q9NQV6)", "NP40-soluble protein abundance": "0.98 ± 0.023"}, {"target": "G3V4X1|P62191|P62191-2 (UniProt P62191)", "NP40-soluble protein abundance": "0.89 ± 0.12"}, {"target": "D6RCD0|Q8NBQ5 (UniProt Q8NBQ5)", "NP40-soluble protein abundance": "1.04 ± 0.064"}, {"target": "L0R819 (UniProt Q9NWL6)", "NP40-soluble protein abundance": "1 ± 0.044"}, {"target": "H7BYF2|Q5JRG1|Q9BVL2|Q9BVL2-2|Q9BVL2-3 (UniProt Q9BVL2)", "NP40-soluble protein abundance": "1.11 ± 0.06"}]}]}
